Source: PubChem BioAssay (NCATS)
Values joined by “and” are separate entries in the source; they are usually repeats but may differ in a detail not shown here. Identical values can stand only once. Results filed as inconclusive are left out. A structure can be active in one record and inactive in another. Active and inactive are the calls of the source. Unless noted, calls come from the whole dose curve; as a rule, active = well fitted curve in the direction sought with a large enough effect; inconclusive = small, poorly fitted or top-dose-only effect, or another doubt; inactive = no such curve, though single readings can be large; an effect the other way counts as inactive or inconclusive.

target: Cytochrome P450 2C9 (Homo sapiens) (UniProt P11712); assay: Cytochrome P450 family 2 subfamily C member 9 (CYP2C9) small molecule antagonists: luciferase biochemical (cell-free) qHTS assay (AID 1645842; active = well fitted curve in the direction sought with a large enough effect in the repeat runs; an effect the other way counts as inactive or inconclusive; note: nearly all actives have a fitted effect of over 55% in size); conditions: P450-Glo CYP2C9 enzyme assay, luciferin luminescence; series mostly up to 57.4 µM; activity change, negative = inhibition: at the top concentration
How it was run: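 P450-Glo CYP2C9 system: proluciferin substrate with enzyme in mix containing 0.4% BSA, 10 min at room temperature, then NADPH regeneration solution added and incubated 1 h at 37C. Detection reagent stopped reaction; luminescence read after 20 min as RLU.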
% is set by controls: 0 for no effect and ±100 for the full control effect; potency is the fitted concentration of half-maximal effect.

Sequence of Cytochrome P450 2C9 (Homo sapiens) (P11712 whole entry, looked up): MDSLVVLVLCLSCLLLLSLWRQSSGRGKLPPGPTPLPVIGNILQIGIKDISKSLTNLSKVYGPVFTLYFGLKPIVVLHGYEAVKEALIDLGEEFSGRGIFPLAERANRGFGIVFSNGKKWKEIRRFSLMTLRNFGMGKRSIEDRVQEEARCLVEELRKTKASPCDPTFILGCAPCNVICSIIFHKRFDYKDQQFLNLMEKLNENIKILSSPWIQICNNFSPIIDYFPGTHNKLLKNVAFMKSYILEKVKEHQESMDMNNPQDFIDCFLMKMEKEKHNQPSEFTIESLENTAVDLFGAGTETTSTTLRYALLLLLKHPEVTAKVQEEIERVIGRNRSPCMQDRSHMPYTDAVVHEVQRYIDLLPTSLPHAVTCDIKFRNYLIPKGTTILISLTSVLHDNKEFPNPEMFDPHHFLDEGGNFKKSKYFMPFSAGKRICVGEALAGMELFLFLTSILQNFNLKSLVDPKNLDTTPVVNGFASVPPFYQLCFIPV

Question: For `CN(C)CC/C=C1/c2ccccc2COc2ccc(CC(=O)O)cc21`, which “activity change, negative = inhibition” value is on record?
Answer: 8.22% (inactive)

Question: For `CC(C)n1nc(-c2cc3cc(O)ccc3[nH]2)c2c(N)ncnc21`, which Potency is on record?
Answer: 1.95 µM (active) and 1.51 µM (active)

Question: With `CN(C(=O)CN(CCO)CC(=O)N(C)C(C)(C)Cc1ccccc1)C(C)(C)Cc1ccccc1` as the compound, how does the Potency read?
Answer: 15.5 µM (active)

Question: For `Cc1nc2n(c(=O)c1CCN1CCC(c3noc4cc(F)ccc34)CC1)CCC[C@H]2O`, which Potency is on record?
Answer: inactive

Question: Which Potency does the source give for `Cc1cccc(C)c1NC(=O)CN1CCN(CCCC(c2ccc(F)cc2)c2ccc(F)cc2)CC1` here?
Answer: 19.5 µM (active)

Question: Which Potency does the source give for `c1ccc(-c2ccc(C(c3ccccc3)n3ccnc3)cc2)cc1` (stereo unspecified) here?
Answer: 0.0245 µM (active)

Question: With `Oc1c(I)cc(I)c2cccnc12` as the compound, how does the Potency read?
Answer: inactive

Question: With `CCOc1ccc2nc3cc(N)ccc3c(N)c2c1` as the compound, how does the “activity change, negative = inhibition” value read?
Answer: 15.7% (inactive)

Question: For `CCCCc1nc(Cl)c(CO)n1Cc1ccc(-c2ccccc2-c2nn[nH]n2)cc1`, which Potency is on record?
Answer: 2.68 µM (active)

Question: For `O=C(OCCOCCO)c1ccccc1Nc1cccc(C(F)(F)F)c1`, which Potency is on record?
Answer: 17.4 µM (active)

Question: With `O=C(OCC(O)CO)c1ccccc1Nc1ccnc2cc(Cl)ccc12` (stereo unspecified) as the compound, how does the Potency read?
Answer: 5.49 µM (active)

system: not listed separately; assay: Primary qHTS for inhibitors of nuclear receptor binding SET domain protein 2 (NSD2) in an isogenic RCH-ACV NSD2 p.E1099K mutant (9B) (AID 1645876); conditions: RCH-ACV NSD2 E1099K (9B) viability, CellTiter-Glo, 72 h; series mostly up to 44.9 µM; activity change, negative = viability loss: at the top concentration; note: nearly all actives have a fitted effect of over 70% in size

Question: With `COc1cccc(OC)c1C(=O)N[C@@H]1C(=O)N2[C@@H]1SC(C)(C)[C@@H]2C(=O)O` as the compound, how does the Potency read?
Answer: inactive

Question: For `N[C@@H](CCC(=O)N[C@@H](CS)C(=O)NCC(=O)O)C(=O)O`, which “activity change, negative = viability loss” value is on record?
Answer: 1.72% [at 17.3 µM] (inactive)

Question: With `OC[C@@H](O)[C@@H](O[C@@H]1O[C@H](CO)[C@H](O)[C@H](O)[C@H]1O)[C@H](O)[C@@H](O)CO` as the compound, how does the “outcome” value read?
Answer: inactive

Question: With `CC(=O)Oc1ccc(C(c2ccc(OC(C)=O)cc2)c2ccccn2)cc1` as the compound, how does the “activity change, negative = viability loss” value read?
Answer: -30.3% (inactive)

Question: For `O=c1[nH]c(=O)n([C@H]2C[C@H](O)[C@@H](CO)O2)cc1C(F)(F)F`, which Potency is on record?
Answer: 596 nM (active) and 1.05 µM (active)

Question: For `CC(=O)N(O)CCCCCNC(=O)CCC(=O)N(O)CCCCCNC(=O)CCC(=O)N(O)CCCCCN`, which Potency is on record?
Answer: 7.5 µM (active) and 5.25 µM (active)

Question: For `Cc1ccc(O)c2ncccc12`, which Potency is on record?
Answer: 10.6 µM (active)

Question: Which Potency does the source give for `CCCCCCCCCCCCCCCC[N+](C)(C)CCN(Cc1ccc(OC)cc1)c1ncccn1` here?
Answer: 0.668 µM (active)

Question: For `Nc1ccc(C(=O)Nc2ccccc2N)cc1`, which Potency is on record?
Answer: 9.44 µM (active)

Question: For `COC(=O)C1=C(C)NC(C)=C(C(=O)O[C@@H]2CCCN(Cc3ccccc3)C2)[C@@H]1c1cccc([N+](=O)[O-])c1`, which Potency is on record?
Answer: 21.1 µM (active) and 25.8 µM (active)

Question: With `CC(=O)Oc1ccc(C(=C2CCCCC2)c2ccc(OC(C)=O)cc2)cc1` as the compound, how does the “activity change, negative = viability loss” value read?
Answer: -17.5% (inactive)

Question: For `C=C(CC)C(=O)c1ccc(OCC(=O)O)c(Cl)c1Cl`, which Potency is on record?
Answer: 21.1 µM (active)

Question: Which Potency does the source give for `C/C=C(/C(=C/C)c1ccc(O)cc1)c1ccc(O)cc1` here?
Answer: 14.8 µM (active)

Question: With `CCOc1ccc(Cc2nccc3cc(OCC)c(OCC)cc23)cc1OCC` as the compound, how does the Potency read?
Answer: 2.37 µM (active)

Question: With `C[C@H](CCC(=O)O)[C@H]1CC[C@H]2[C@@H]3C(=O)C[C@@H]4CC(=O)CC[C@]4(C)[C@H]3CC(=O)[C@]12C` as the compound, how does the “outcome” value read?
Answer: inactive

Question: Which Potency does the source give for `CCCCS(=O)(=O)N[C@@H](Cc1ccc(OCCCCC2CCNCC2)cc1)C(=O)O` here?
Answer: inactive

Question: Which “activity change, negative = viability loss” value does the source give for `COc1cc(C(=S)N2CCOCC2)cc(OC)c1OC` here?
Answer: 0.996% (inactive)

Question: Which “outcome” value does the source give for `CCCCCCCCCCCCCCCCCC(=O)OCC(O)CO` (stereo unspecified) here?
Answer: inactive

Question: For `CN1CCN(C(c2ccccc2)c2ccccc2)CC1`, which Potency is on record?
Answer: inactive

Question: Which Potency does the source give for `Cc1ccccc1C(=O)Nc1ccc(C(=O)N2CCCC(N(C)C)c3ccccc32)cc1` (stereo unspecified) here?
Answer: 5.78 µM (active)

Question: For `O=C(Nc1ccc(Oc2ccc(Cl)cc2)c(Cl)c1)c1cc(I)cc(I)c1O`, which “activity change, negative = viability loss” value is on record?
Answer: -1.72% (inactive)

Question: Which Potency does the source give for `C[n+]1c2cc(N)ccc2cc2ccc(N)cc21` (tested in a mixture with another compound) here?
Answer: 1.5 µM (active)

Question: For `CC(C)(CO)[C@@H](O)C(=O)NCCCO`, which “activity change, negative = viability loss” value is on record?
Answer: 8.27% (inactive)

Question: For `CC(C)(C)CC(C)(C)c1ccc(O)c(Cc2ccc(Cl)cc2Cl)c1`, which “activity change, negative = viability loss” value is on record?
Answer: -13.3% (inactive)

Question: For `CN(C)CC/C=C1/c2ccccc2COc2ccc(CC(=O)O)cc21`, which Potency is on record?
Answer: inactive

Question: For `CC(C)n1nc(-c2cc3cc(O)ccc3[nH]2)c2c(N)ncnc21`, which Potency is on record?
Answer: 29.9 nM (active) and 3.32 µM (active)

Question: For `CN(C(=O)CN(CCO)CC(=O)N(C)C(C)(C)Cc1ccccc1)C(C)(C)Cc1ccccc1`, which Potency is on record?
Answer: 5.31 µM (active)

Question: For `Cc1nc2n(c(=O)c1CCN1CCC(c3noc4cc(F)ccc34)CC1)CCC[C@H]2O`, which Potency is on record?
Answer: inactive

Question: For `Cc1cccc(C)c1NC(=O)CN1CCN(CCCC(c2ccc(F)cc2)c2ccc(F)cc2)CC1`, which Potency is on record?
Answer: 23.7 µM (active)

Question: With `c1ccc(-c2ccc(C(c3ccccc3)n3ccnc3)cc2)cc1` (stereo unspecified) as the compound, how does the Potency read?
Answer: 21.1 µM (active)

Question: For `Oc1c(I)cc(I)c2cccnc12`, which Potency is on record?
Answer: 2.99 µM (active)

Question: For `CCOc1ccc2nc3cc(N)ccc3c(N)c2c1`, which Potency is on record?
Answer: 5.96 µM (active)

Question: With `CCCCc1nc(Cl)c(CO)n1Cc1ccc(-c2ccccc2-c2nn[nH]n2)cc1` as the compound, how does the “outcome” value read?
Answer: inactive

Question: With `O=C(OCC(O)CO)c1ccccc1Nc1ccnc2cc(Cl)ccc12` (stereo unspecified) as the compound, how does the Potency read?
Answer: 16.8 µM (active)

system: not listed separately; assay: Primary qHTS for inhibitors of nuclear receptor binding SET domain protein 2 (NSD2) in an RCH-ACV wild type WT cells (2C) (AID 1645877); conditions: RCH-ACV (leukaemia line) NSD2 WT (2C) viability, CellTiter-Glo, 72 h; series mostly up to 44.9 µM; activity change, negative = cell killing: at the top concentration; note: nearly all actives have a fitted effect of over 70% in size

Question: Which “activity change, negative = cell killing” value does the source give for `COc1cccc(OC)c1C(=O)N[C@@H]1C(=O)N2[C@@H]1SC(C)(C)[C@@H]2C(=O)O` here?
Answer: -7.81% (inactive)

Question: With `N[C@@H](CCC(=O)N[C@@H](CS)C(=O)NCC(=O)O)C(=O)O` as the compound, how does the “activity change, negative = cell killing” value read?
Answer: 9.03% [at 17.3 µM] (inactive)

Question: For `OC[C@@H](O)[C@@H](O[C@@H]1O[C@H](CO)[C@H](O)[C@H](O)[C@H]1O)[C@H](O)[C@@H](O)CO`, which “outcome” value is on record?
Answer: inactive

Question: For `O=c1[nH]c(=O)n([C@H]2C[C@H](O)[C@@H](CO)O2)cc1C(F)(F)F`, which Potency is on record?
Answer: 106 nM (active) and 662 nM (active)

Question: With `CC(=O)N(O)CCCCCNC(=O)CCC(=O)N(O)CCCCCNC(=O)CCC(=O)N(O)CCCCCN` as the compound, how does the Potency read?
Answer: 4.73 µM (active) and 4.68 µM (active)

Question: For `CCCCCCCCCCCCCCCC[N+](C)(C)CCN(Cc1ccc(OC)cc1)c1ncccn1`, which Potency is on record?
Answer: 0.75 µM (active)

Question: Which Potency does the source give for `Nc1ccc(C(=O)Nc2ccccc2N)cc1` here?
Answer: 8.41 µM (active)

Question: With `COC(=O)C1=C(C)NC(C)=C(C(=O)O[C@@H]2CCCN(Cc3ccccc3)C2)[C@@H]1c1cccc([N+](=O)[O-])c1` as the compound, how does the Potency read?
Answer: 20.5 µM (active)

Question: For `CC(=O)Oc1ccc(C(=C2CCCCC2)c2ccc(OC(C)=O)cc2)cc1`, which “activity change, negative = cell killing” value is on record?
Answer: -20.1% (inactive)

Question: Which Potency does the source give for `C/C=C(/C(=C/C)c1ccc(O)cc1)c1ccc(O)cc1` here?
Answer: 10.5 µM (active)

Question: With `CCOc1ccc(Cc2nccc3cc(OCC)c(OCC)cc23)cc1OCC` as the compound, how does the Potency read?
Answer: 2.37 µM (active)

Question: Which “activity change, negative = cell killing” value does the source give for `C[C@H](CCC(=O)O)[C@H]1CC[C@H]2[C@@H]3C(=O)C[C@@H]4CC(=O)CC[C@]4(C)[C@H]3CC(=O)[C@]12C` here?
Answer: 4.99% (inactive)

Question: Which Potency does the source give for `CCCCS(=O)(=O)N[C@@H](Cc1ccc(OCCCCC2CCNCC2)cc1)C(=O)O` here?
Answer: inactive

Question: For `COc1cc(C(=S)N2CCOCC2)cc(OC)c1OC`, which “activity change, negative = cell killing” value is on record?
Answer: -14% (inactive)

Question: With `CCCCCCCCCCCCCCCCCC(=O)OCC(O)CO` (stereo unspecified) as the compound, how does the “outcome” value read?
Answer: inactive

Question: Which Potency does the source give for `CN1CCN(C(c2ccccc2)c2ccccc2)CC1` here?
Answer: inactive

Question: With `Cc1ccccc1C(=O)Nc1ccc(C(=O)N2CCCC(N(C)C)c3ccccc32)cc1` (stereo unspecified) as the compound, how does the Potency read?
Answer: inactive and 5.15 µM (active)

Question: With `O=C(Nc1ccc(Oc2ccc(Cl)cc2)c(Cl)c1)c1cc(I)cc(I)c1O` as the compound, how does the “activity change, negative = cell killing” value read?
Answer: -14.6% (inactive)

Question: With `C[n+]1c2cc(N)ccc2cc2ccc(N)cc21` (tested in a mixture with another compound) as the compound, how does the Potency read?
Answer: 1.19 µM (active)

Question: For `CC(C)(CO)[C@@H](O)C(=O)NCCCO`, which “activity change, negative = cell killing” value is on record?
Answer: 2.56% (inactive)

Question: With `CN(C)CC/C=C1/c2ccccc2COc2ccc(CC(=O)O)cc21` as the compound, how does the Potency read?
Answer: inactive

Question: With `CC(C)n1nc(-c2cc3cc(O)ccc3[nH]2)c2c(N)ncnc21` as the compound, how does the Potency read?
Answer: 47.3 nM (active) and 3.32 µM (active)

Question: For `CN(C(=O)CN(CCO)CC(=O)N(C)C(C)(C)Cc1ccccc1)C(C)(C)Cc1ccccc1`, which Potency is on record?
Answer: 5.31 µM (active)

Question: Which Potency does the source give for `Cc1nc2n(c(=O)c1CCN1CCC(c3noc4cc(F)ccc34)CC1)CCC[C@H]2O` here?
Answer: inactive

Question: With `Cc1cccc(C)c1NC(=O)CN1CCN(CCCC(c2ccc(F)cc2)c2ccc(F)cc2)CC1` as the compound, how does the Potency read?
Answer: 11.9 µM (active)

Question: Which Potency does the source give for `c1ccc(-c2ccc(C(c3ccccc3)n3ccnc3)cc2)cc1` (stereo unspecified) here?
Answer: 13.3 µM (active)

Question: For `Oc1c(I)cc(I)c2cccnc12`, which Potency is on record?
Answer: 2.11 µM (active)

Question: Which Potency does the source give for `CCOc1ccc2nc3cc(N)ccc3c(N)c2c1` here?
Answer: 5.31 µM (active)

Question: For `CCCCc1nc(Cl)c(CO)n1Cc1ccc(-c2ccccc2-c2nn[nH]n2)cc1`, which “activity change, negative = cell killing” value is on record?
Answer: -8.12% (inactive)

Question: Which Potency does the source give for `O=C(OCCOCCO)c1ccccc1Nc1cccc(C(F)(F)F)c1` here?
Answer: 16.8 µM (active)

Question: With `O=C(OCC(O)CO)c1ccccc1Nc1ccnc2cc(Cl)ccc12` (stereo unspecified) as the compound, how does the Potency read?
Answer: 23.7 µM (active)
